Experimental data from PubChem BioAssay AID1159580 (chemical genetic matrix, 2015).
Several values for one entry are separate records, joined by “and”; a condition that tells them apart may be missing. Identical values can stand only once. Hit rate of the full screen: of about 5,500 compounds, about 2,000 (36%) were called active. Roughly 18% stayed inconclusive and do not appear here. Cut-off read from the data, not from the text of the source: active = normalized growth mostly below about 0.91 (no sharp cut-off); inconclusive = no clear call, values can overlap the other calls; inactive = mostly above about 0.92. The list shows a part of the results.

Assay: chemical genetic growth profiling, strain panel (AID 1159580);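 note: tested at 20 µM; growth read once vehicle control cultures reached saturation at 30 °C; 1 = growth at the plate median or of vehicle wells; lower values mean less growth of the strain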
Details: growth OD

Measured: normalized growth

CCc1cccc2c3c([nH]c12)C(CC)(CC(=O)O)OCC3 (stereo not given)
inactive: S. cerevisiae deletion strains, locus YKL009W, strain mrt4, active compounds read low 0.965 | S. cerevisiae deletion strains, locus YKL068W, active compounds read low 1 | S. cerevisiae deletion strains, locus YKL085W, strain MDH1 (second series), active compounds read low 0.992 | S. cerevisiae deletion strains, locus YKL085W, strain MDH1, active compounds read low 0.992 | S. cerevisiae deletion strains, locus YKL160W, strain elf1, active compounds read low 0.975 | S. cerevisiae deletion strains, locus YKL190W, strain CNB1, active compounds read low 1 | S. cerevisiae deletion strains, locus YKR001C, strain vps1, active compounds read low 0.98 | S. cerevisiae deletion strains, locus YKR026C, strain gcn3, active compounds read low 0.987 | S. cerevisiae deletion strains, locus YKR091W, strain srl3, active compounds read low 0.978 | S. cerevisiae deletion strains, locus YLL001W, strain dnm1, active compounds read low 0.961 | S. cerevisiae deletion strains, locus YLL026W, active compounds read low 0.99 | S. cerevisiae deletion strains, locus YLL041C, strain sdh2, active compounds read low 0.976 | S. cerevisiae deletion strains, locus YLR027C, strain aat2, active compounds read low 0.987 | S. cerevisiae deletion strains, locus YLR039C, strain RIC1, active compounds read low 0.989 | S. cerevisiae deletion strains, locus YLR058C, strain SHM2, active compounds read low 1.01 | S. cerevisiae deletion strains, locus YLR102C, strain apc9, active compounds read low 1 | S. cerevisiae deletion strains, locus YLR113W, strain HOG1, active compounds read low 0.938 | S. cerevisiae deletion strains, locus YLR221C, strain rsa3, active compounds read low 0.993 | S. cerevisiae deletion strains, locus YLR258W, strain gsy2, active compounds read low 0.994 | S. cerevisiae deletion strains, locus YLR262C, strain YPT6 (second series), active compounds read low 0.93 | S. cerevisiae deletion strains, locus YLR262C, strain YPT6, active compounds read low 0.978 | S. cerevisiae deletion strains, locus YLR268W, strain sec22, active compounds read low 1.05 | S. cerevisiae deletion strains, locus YLR320W, strain mms22, active compounds read low 1.01 | S. cerevisiae deletion strains, locus YLR330W, strain CHS5, active compounds read low 1.01 | S. cerevisiae deletion strains, locus YLR342W, strain FKS1 (second series), active compounds read low 1.03 | S. cerevisiae deletion strains, locus YLR342W, strain FKS1, active compounds read low 0.985 | S. cerevisiae deletion strains, locus YLR357W, strain rsc2, active compounds read low 0.918 | S. cerevisiae deletion strains, locus YLR370C, strain arc18, active compounds read low 0.973 | S. cerevisiae deletion strains, locus YLR371W, strain rom2, active compounds read low 0.987 | S. cerevisiae deletion strains, locus YLR384C, strain iki3, active compounds read low 0.967 | S. cerevisiae deletion strains, locus YLR418C, strain cdc73, active compounds read low 0.995 | S. cerevisiae deletion strains, locus YML016C, strain PPZ1, active compounds read low 1 | S. cerevisiae deletion strains, locus YML032C, strain rad52, active compounds read low 1.01 | S. cerevisiae deletion strains, locus YML120C, strain ndi1, active compounds read low 0.977 | S. cerevisiae deletion strains, locus YML124C, strain tub3, active compounds read low 1 | S. cerevisiae deletion strains, locus YMR058W, strain fet3, active compounds read low 0.993 | S. cerevisiae deletion strains, locus YMR078C, strain ctf18, active compounds read low 1 | S. cerevisiae deletion strains, locus YMR125W, strain sto1, active compounds read low 0.924 | S. cerevisiae deletion strains, locus YMR129W, active compounds read low 0.972 | S. cerevisiae deletion strains, locus YMR205C, strain PFK2, active compounds read low 0.98 | S. cerevisiae deletion strains, locus YMR223W, strain ubp8, active compounds read low 0.99 | S. cerevisiae deletion strains, locus YMR231W, strain pep5, active compounds read low 0.967 | S. cerevisiae deletion strains, locus YMR263W, strain SAP30, active compounds read low 1.01 and 1 | S. cerevisiae deletion strains, locus YMR307W, strain GAS1, active compounds read low 0.923 and 1.01 | S. cerevisiae deletion strains, locus YNL067W, strain RPL9B, active compounds read low 1.02 | S. cerevisiae deletion strains, locus YNL071W, strain lat1, active compounds read low 0.988 | S. cerevisiae deletion strains, locus YNL128W, strain TEP1, active compounds read low 1.01 | S. cerevisiae deletion strains, locus YNL153C, strain GIM3, active compounds read low 1.02 | S. cerevisiae deletion strains, locus YNL175C, strain NOP13, active compounds read low 0.994 | S. cerevisiae deletion strains, locus YNL183C, strain NPR1, active compounds read low 0.93 | S. cerevisiae deletion strains, locus YNL197C, strain WHI3, active compounds read low 0.954 | S. cerevisiae deletion strains, locus YNL209W, strain ssb2, active compounds read low 0.972 | S. cerevisiae deletion strains, locus YNL224C, strain SQS1, active compounds read low 0.987 | S. cerevisiae deletion strains, locus YNL233W, strain BNI4, active compounds read low 1.01 | S. cerevisiae deletion strains, locus YNL248C, strain rpa49, active compounds read low 0.981 | S. cerevisiae deletion strains, locus YNL250W, strain rad50, active compounds read low 0.992 | S. cerevisiae deletion strains, locus YNL271C, strain bni1, active compounds read low 1.01 | S. cerevisiae deletion strains, locus YNL298W, strain CLA4, active compounds read low 0.984 | S. cerevisiae deletion strains, locus YNL307C, strain MCK1, active compounds read low 1 | S. cerevisiae deletion strains, locus YNL322C, strain KRE1 (second series), active compounds read low 0.965 | S. cerevisiae deletion strains, locus YNL322C, strain KRE1, active compounds read low 1 | S. cerevisiae deletion strains, locus YNR049C, strain mso1, active compounds read low 0.963 | S. cerevisiae deletion strains, locus YNR052C, strain pop2, active compounds read low 1.01 | S. cerevisiae deletion strains, locus YOL006C, strain TOP1, active compounds read low 1.08 | S. cerevisiae deletion strains, locus YOL012C, strain htz1 0.943 | S. cerevisiae deletion strains, locus YOL147C, strain pex11, active compounds read low 1 | S. cerevisiae deletion strains, locus YOR001W, strain rrp6, active compounds read low 0.949 | S. cerevisiae deletion strains, locus YOR061W, strain CKA2, active compounds read low 1.01 | S. cerevisiae deletion strains, locus YOR069W, strain VPS5, active compounds read low 1 | S. cerevisiae deletion strains, locus YOR070C, strain gyp1, active compounds read low 0.981 | S. cerevisiae deletion strains, locus YOR080W, strain dia2, active compounds read low 0.972 | S. cerevisiae deletion strains, locus YOR083W, strain WHI5 (second series), active compounds read low 0.978 | S. cerevisiae deletion strains, locus YOR083W, strain WHI5, active compounds read low 0.987 | S. cerevisiae deletion strains, locus YOR106W, strain vam3, active compounds read low 0.969 | S. cerevisiae deletion strains, locus YOR136W, strain idh2, active compounds read low 0.998 | S. cerevisiae deletion strains, locus YOR144C, strain elg1, active compounds read low 1 | S. cerevisiae deletion strains, locus YOR184W, strain ser1, active compounds read low 1.01 | S. cerevisiae deletion strains, locus YOR231W, strain MKK1, active compounds read low 0.986 | S. cerevisiae deletion strains, locus YOR265W, strain rbl2, active compounds read low 1 | S. cerevisiae deletion strains, locus YOR270C, strain vph1, active compounds read low 0.969 | S. cerevisiae deletion strains, locus YOR290C, strain snf2, active compounds read low 1 | S. cerevisiae deletion strains, locus YOR316C, strain cot1, active compounds read low 1 | S. cerevisiae deletion strains, locus YPL051W, strain arl3, active compounds read low 0.994 | S. cerevisiae deletion strains, locus YPL055C, strain LGE1, active compounds read low 0.989 | S. cerevisiae deletion strains, locus YPL078C, strain atp4, active compounds read low 0.963 | S. cerevisiae deletion strains, locus YPL106C, strain sse1, active compounds read low 1.03 | S. cerevisiae deletion strains, locus YPL240C, strain hsp82, active compounds read low 0.976 | S. cerevisiae deletion strains, locus YPL241C, strain CIN2, active compounds read low 1.01 | S. cerevisiae deletion strains, locus YPL256C, strain CLN2, active compounds read low 0.981 | S. cerevisiae deletion strains, locus YPR119W, strain clb2, active compounds read low 1.01 | S. cerevisiae deletion strains, locus YPR141C, strain kar3, active compounds read low 1 | S. cerevisiae deletion strains, locus YPR163C, strain tif3, active compounds read low 1.01 | S. cerevisiae deletion strains, locus YPR167C, strain met16, active compounds read low 1.01 | S. cerevisiae deletion strains, strain wtn01, active compounds read low 0.994 | S. cerevisiae strains, strain wild type, active compounds read low 0.999
